These results are taken from PubChem BioAssay (Tox21).

Inconclusive results are not listed. Where a call stands in place of a potency, no number is given. Active and inactive are the calls of the source. Unless noted, calls follow the shape of the dose curve; as a rule, active = well fitted cell-killing curve with a large enough effect in the repeat runs; inconclusive = weak or mixed curves, or effect the other way; inactive = flat fitted curve, though single readings scatter.

Sequence of Estrogen receptor beta (Homo sapiens) (Q92731 whole entry, looked up): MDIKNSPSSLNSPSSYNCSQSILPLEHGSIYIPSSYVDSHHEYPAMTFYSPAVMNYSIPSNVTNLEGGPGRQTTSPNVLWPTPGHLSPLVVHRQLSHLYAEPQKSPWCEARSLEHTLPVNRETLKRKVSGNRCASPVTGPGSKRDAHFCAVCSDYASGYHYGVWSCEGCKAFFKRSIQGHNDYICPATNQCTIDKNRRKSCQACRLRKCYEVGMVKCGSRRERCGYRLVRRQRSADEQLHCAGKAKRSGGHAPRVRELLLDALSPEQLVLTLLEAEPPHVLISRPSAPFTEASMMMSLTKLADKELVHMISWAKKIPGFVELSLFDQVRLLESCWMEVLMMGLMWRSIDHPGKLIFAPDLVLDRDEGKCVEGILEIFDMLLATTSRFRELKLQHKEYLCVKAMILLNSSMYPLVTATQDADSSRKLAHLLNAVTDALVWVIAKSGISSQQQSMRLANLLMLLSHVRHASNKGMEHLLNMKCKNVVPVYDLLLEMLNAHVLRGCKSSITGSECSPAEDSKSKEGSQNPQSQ

One assay has as its target Estrogen receptor beta (Homo sapiens) (UniProt Q92731). The assay is described as follows: qHTS assay to identify small molecule antagonists of the estrogen receptor beta (ER-beta) signaling pathway (AID 1259378; active = well fitted inhibition curve with a large enough effect in the signal ratio in the repeat runs, not every such curve was filed as active; the % refers to the signal ratio). Particulars: ER-beta-UAS-bla HEK293T, beta-lactamase FRET ratio, 16 h; series mostly up to 92.4 µM. The gist of the method: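 Antagonist mode: compounds added to beta-lactamase reporter HEK293T ER-beta-UAS cells stimulated with E2 (1nM final), 16 hr at 37C. LiveBLAzer B/G FRET substrate, 2 hours room temperature, fluorescence read-out.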
With `CN1C(=O)CC(C)(c2ccccc2)C1=O` (stereo not drawn), the Potency entry was “inactive”.
Still for that read-out and setting: the entry for `CC(=O)Nc1ccccc1C` is “inactive”; for `CCCCC(CC)COC(=O)COc1ccc(Cl)cc1C` (stereo not drawn) it is “inactive”; for `COc1ccc(CCC(=O)c2c(O)cc(O[C@@H]3O[C@H](CO)[C@@H](O)[C@H](O)[C@H]3O[C@@H]3O[C@@H](C)[C@H](O)[C@@H](O)[C@H]3O)cc2O)cc1O` it is “inactive”.
Still for that read-out and setting: in the case of `Cc1cc(OI)c(C(C)C)cc1-c1cc(C(C)C)c(OI)cc1C` it was “inactive”; in that of `CCCOCCOCCO`, “inactive”.
Same read-out and setting: in the case of `CC(=O)Nc1ccc(N)cc1` it was “inactive”.
Take `CC1=C(C=O)C(C)(C)CCC1`: the Potency result was “inactive”.
On to `C=CCCCCCCCCCCCCCCCC`, for which the activity, negative = inhibition was 3.67% [at 8.39 µM] (inactive).
On the same count and under the same terms, the figure for `[O]=[Bi]` is 1.25% [at 8.39 µM] (inactive).
Turning to `CN1Cc2cc(C(=O)N3CCC(C4CCNCC4)CC3)ccc2N[C@@H](CC(=O)O)C1=O`, the Potency result was “inactive”.
Take `Cc1ccccc1N1C(=O)c2cc(S(N)(=O)=O)c(Cl)cc2NC1C` (stereo not drawn): the Potency entry was “inactive”.
On the same count and under the same terms, in the case of `CC(CCO)CCc1ccccc1` (stereo not drawn) it was “inactive”.
The same measure, in the same setting: the entry for `O=C(O)c1snc(Cl)c1Cl` is “inactive”.
On the same count and under the same terms, the entry for `Cc1nc2ccccc2s1` is “inactive”; for `C=CC(=O)NCOCC(C)C` it is “inactive”; for `CCn1cc(C(=O)O)c(=O)c2cc(F)c(N3CCNCC3)nc21` it is “inactive”.
`NC(=O)Nc1ccc(Cl)cc1`: the Potency result is “inactive”.
Same read-out and setting: in the case of `Cc1ccnc2ccccc12` it was “inactive”.
`CN1CCN(c2c(F)cc3c(=O)c(C(=O)O)cn4c3c2OCN4C)CC1`: the activity, negative = inhibition is 2.63% [at 19 µM] (inactive).
In the case of `NCC1CCCC(CN)C1` (stereo not drawn), the Potency entry is “inactive”.
For `CCC(=O)OC/C=C/c1ccccc1`, the Potency entry is “inactive”.
`CCCCCCCCCOC(C)=O`: the Potency entry is “inactive”.
On the same count and under the same terms, the entry for `O=C(CCCCCCCCC#CI)Oc1ccccc1` is “inactive”; for `CO[C@H]1O[C@H](CO)[C@@H](O)[C@H](O)[C@H]1O` it is “inactive”; for `O=S1OCCO1` it is “inactive”.
Take `O=C(O)C(Cc1cc(I)c(O)c(I)c1)c1ccccc1` (stereo not drawn): the Potency result is “inactive”.
The same measure, in the same setting: the entry for `CC(CCc1ccc2c(c1)OCO2)NN` (stereo not drawn) is “inactive”.
On the same count and under the same terms, in the case of `CC(=O)OCC(=O)[C@@]12OC(C)(C)O[C@@H]1C[C@H]1[C@@H]3C[C@H](F)C4=CC(=O)C=C[C@]4(C)[C@@]3(F)[C@@H](O)C[C@@]12C` it was “inactive”; in that of `CC1CC(O)CC(C)(C)C1` (stereo not drawn), “inactive”; in that of `CCCCCCOC(=O)C(C)C`, “inactive”.
`CCCC(=O)O[C@]1(C(=O)COC(=O)CC)CC[C@H]2[C@@H]3CCC4=CC(=O)CC[C@]4(C)[C@H]3[C@@H](O)C[C@@]21C`: the activity, negative = inhibition was 1.87% [at 19 µM] (inactive).
As to `CCOCCn1c(C2CCN(CCc3ccc(C(C)(C)C(=O)O)cc3)CC2)nc2ccccc21`, the Potency result was “inactive”.
The same measure, in the same setting: the entry for `CCCCOC(=O)CCS` is “inactive”.
For `CCCOC(=O)c1ccc(N)cc1`, the Potency result was “inactive”.
`CC1(C)C(=O)N(Br)C(=O)N1Cl`: the Potency result is “inactive”.
On the same count and under the same terms, the entry for `Cc1cc(O)c(C(C)C)cc1Cl` is “inactive”.
Still for that read-out and setting: in the case of `CCOC(=O)/C=C/C(=O)O` it was “inactive”; in that of `O=C(O)c1cccc(O)c1`, “inactive”.

Tested on in another assay: not listed separately
Briefly: qHTS assay to identify small molecule agonists of the androgen receptor (AR) signaling pathway in the presence of an antagonist - cell viability counter screen (AID 1259379).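 Also: MDA-kb2 human breast cancer cells carrying an MMTV luciferase reporter; nearly all actives have a fitted effect of over 25% in size.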 Particulars: MDA-kb2 viability, CellTiter-Fluor, 16 h; series mostly up to 92.4 µM. A digest of the protocol:
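MDA-kb2 viability measured by CellTiter-Fluor fluorescence in the same wells as the luciferase signal; nilutamide 3.0uM final; 15-point compound titration; 16 hr at 37C.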
For orientation: Quantitative high-throughput screening tests each substance at several concentrations.
As to `CN1C(=O)CC(C)(c2ccccc2)C1=O` (stereo not drawn), the Potency entry is “inactive”.
Still for that read-out and setting: the entry for `CC(=O)Nc1ccccc1C` is “inactive”; for `CCCCC(CC)COC(=O)COc1ccc(Cl)cc1C` (stereo not drawn) it is “inactive”; for `COc1ccc(CCC(=O)c2c(O)cc(O[C@@H]3O[C@H](CO)[C@@H](O)[C@H](O)[C@H]3O[C@@H]3O[C@@H](C)[C@H](O)[C@@H](O)[C@H]3O)cc2O)cc1O` it is “inactive”.
Take `Cc1cc(OI)c(C(C)C)cc1-c1cc(C(C)C)c(OI)cc1C`: the Potency entry is “inactive”.
Still for that read-out and setting: in the case of `CCCOCCOCCO` it was “inactive”; in that of `CC(=O)Nc1ccc(N)cc1`, “inactive”; in that of `CC1=C(C=O)C(C)(C)CCC1`, “inactive”.
On to `C=CCCCCCCCCCCCCCCCC`, for which the activity change, negative = cytotoxicity is 0.762% [at 8.39 µM] (inactive).
Consider `[O]=[Bi]`, for which the activity change, negative = cytotoxicity was 2.01% [at 8.39 µM] (inactive).
For the molecule `CN1Cc2cc(C(=O)N3CCC(C4CCNCC4)CC3)ccc2N[C@@H](CC(=O)O)C1=O`, the Potency entry is “inactive”.
Still for that read-out and setting: in the case of `Cc1ccccc1N1C(=O)c2cc(S(N)(=O)=O)c(Cl)cc2NC1C` (stereo not drawn) it was “inactive”; in that of `CC(CCO)CCc1ccccc1` (stereo not drawn), “inactive”.
As for `O=C(O)c1snc(Cl)c1Cl`, the Potency result is “inactive”.
In the case of `Cc1nc2ccccc2s1`, the Potency result is “inactive”.
As for `C=CC(=O)NCOCC(C)C`, the Potency entry is “inactive”.
Same read-out and setting: the entry for `CCn1cc(C(=O)O)c(=O)c2cc(F)c(N3CCNCC3)nc21` is “inactive”; for `NC(=O)Nc1ccc(Cl)cc1` it is “inactive”.
Take `Cc1ccnc2ccccc12`: the Potency result is “inactive”.
Regarding `CN1CCN(c2c(F)cc3c(=O)c(C(=O)O)cn4c3c2OCN4C)CC1`, the activity change, negative = cytotoxicity was 0.471% [at 19 µM] (inactive).
In the case of `NCC1CCCC(CN)C1` (stereo not drawn), the Potency entry was “inactive”.
With `CCC(=O)OC/C=C/c1ccccc1`, the Potency entry was “inactive”.
Turning to `CCCCCCCCCOC(C)=O`, the Potency entry is “inactive”.
The same measure, in the same setting: in the case of `O=C(CCCCCCCCC#CI)Oc1ccccc1` it was “inactive”; in that of `CO[C@H]1O[C@H](CO)[C@@H](O)[C@H](O)[C@H]1O`, “inactive”.
Still for that read-out and setting: in the case of `O=S1OCCO1` it was “inactive”; in that of `O=C(O)C(Cc1cc(I)c(O)c(I)c1)c1ccccc1` (stereo not drawn), “inactive”; in that of `CC(CCc1ccc2c(c1)OCO2)NN` (stereo not drawn), “inactive”.
Same read-out and setting: in the case of `CC(=O)OCC(=O)[C@@]12OC(C)(C)O[C@@H]1C[C@H]1[C@@H]3C[C@H](F)C4=CC(=O)C=C[C@]4(C)[C@@]3(F)[C@@H](O)C[C@@]12C` it was “inactive”; in that of `CC1CC(O)CC(C)(C)C1` (stereo not drawn), “inactive”.
On to `CCCCCCOC(=O)C(C)C`, for which the Potency result is “inactive”.
As to `CCCC(=O)O[C@]1(C(=O)COC(=O)CC)CC[C@H]2[C@@H]3CCC4=CC(=O)CC[C@]4(C)[C@H]3[C@@H](O)C[C@@]21C`, the activity change, negative = cytotoxicity was 0.279% [at 19 µM] (inactive).
As to `CCOCCn1c(C2CCN(CCc3ccc(C(C)(C)C(=O)O)cc3)CC2)nc2ccccc21`, the Potency entry was “inactive”.
Same read-out and setting: the entry for `CCCCOC(=O)CCS` is “inactive”; for `CCCOC(=O)c1ccc(N)cc1` it is “inactive”; for `CC1(C)C(=O)N(Br)C(=O)N1Cl` it is “inactive”.
On the same count and under the same terms, in the case of `Cc1cc(O)c(C(C)C)cc1Cl` it was “inactive”; in that of `CCOC(=O)/C=C/C(=O)O`, “inactive”.
The same measure, in the same setting: in the case of `O=C(O)c1cccc(O)c1` it was “inactive”.
